NS3h inh CB – hepatitis C NS3 helicase inhibition, primary screen; NS3h Cy5-dT15 DNA binding, fluorescence polarization; inhibition, % at 100 µM; 16,000 compounds, 1.6% hits;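 active = inhibition above the average over every tested compound plus 3 SD, cut at about 40% in these data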
Cy5 interf NS3h – enhances or quenches Cy5 fluorescence in NS3h assay; Cy5-dT15 DNA with NS3h, fluorescence interference; actives lie on both sides; signal over control mean, under 1 quenches; fluorescence interference ratio at 100 µM; 16,000 compounds, 6% hits;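 active = compound fluorescence over control fluorescence at most 0.8, a quencher, or at least a set upper limit, an enhancer; inactive = ratio between 0.8 and the set upper limit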
Each line names hits and unclear results; the compound was inactive in the other large screens. Compounds with a hit are over-represented: about 6.9% of the library has one in this group of screens.

CCC(=O)Nc1ccc(S(=O)(=O)N2CCCCCC2)cc1	Cy5 interf NS3h 0.74
O=C(NC(Cc1ccccc1)C(=O)Nc1ccccc1)OCc1ccccc1 (stereo not given)	Cy5 interf NS3h 0.68
CC(C)c1ccc(/C=C(\NC(=O)c2ccccc2)C(=O)NC2CCS(=O)(=O)C2)cc1 (stereo not given)	none
CCOC(=O)C1=C(c2ccccc2)NC(=S)NC1c1ccc(OC(C)C)cc1 (stereo not given)	none
COc1cccc(/C=C2/C(=O)NC(=O)N(c3cc(C)cc(C)c3)C2=O)c1O	none
CC(C)(C)CC(C)(C)NC(=O)CSc1nnc(N)s1	none
Clc1ccc(-c2ccc(/C=N/n3cnnc3)o2)c(Cl)c1	Cy5 interf NS3h 0.71
Cc1ccccc1/C=C1/SC(=Nc2ccc(F)cc2)NC1=O	none
O=C(O)CC(NC(=O)c1ccccc1)c1ccc(Cl)cc1 (stereo not given)	none
CN1CCN(C(=O)c2ccccc2NC(=O)CN2C(=O)c3ccccc3C2=O)CC1	Cy5 interf NS3h 0.77
O=[N+]([O-])c1ccccc1S(=O)(=O)N1CCC(Cc2ccccc2)CC1	none
CCC(C)c1ccc(NC(=O)/C=C/c2cccc([N+](=O)[O-])c2)cc1 (stereo not given)	none
COC(=O)c1cc(NC(=O)c2cccc(OCc3ccccc3)c2)cc(C(=O)OC)c1	Cy5 interf NS3h 1.2
COCCNC(=O)c1cnn2c1NC(c1ccc(OC)c(OC)c1)CC2C(F)(F)F (stereo not given)	none
CCN1C(=O)/C(=C\c2cccc(O)c2)SC1=S	none
CC(NC(=O)c1cccc2ccccc12)C(=O)O (stereo not given)	none
CN(C)/C=C1\N=C(c2ccccc2F)OC1=O	none
O=C(NCC1CCCO1)C(=O)Nc1nccs1 (stereo not given)	none
COc1ccc(N2C(=O)NC(=O)/C(=C\c3cc(OC)c(OC)cc3OC)C2=O)cc1	none
CCN(CC)c1ccc(C(=O)Nc2ccc(Cl)cc2Cl)cc1	none
c1ccc(CCNc2ccnc3cc4ccccc4cc23)cc1	none
CC(C)(C)NC(=O)/C(=C\c1cccs1)NC(=O)c1ccc(C(C)(C)C)cc1	none
O=C1S/C(=C/c2ccc3c(c2)OCO3)C(=O)N1CN1CCCC1	Cy5 interf NS3h 0.57
CCOc1ccc(/C=C2\C(=O)NC(=O)N(c3ccc(C)cc3)C2=O)cc1Cl	NS3h inh CB 41
CCOC(=O)c1ccc(NC(=O)CN(c2ccc(OCC)cc2)S(=O)(=O)c2ccc(SC)cc2)cc1	none
Cc1cc(/C=C(\C#N)C(=O)Nc2ccccc2)c(C)n1-c1sc2c(c1C#N)CCCC2	none
CC(C)(C)c1ccc(C(=O)Nc2cccc3nsnc23)cc1	none
COc1ccc(C(=O)Nc2cc(C)nc3ccccc23)cc1OC	none
Cc1ccc(S(=O)(=O)Nc2ccc(S(=O)(=O)NC(=O)C3CCCCC3)cc2)cc1	Cy5 interf NS3h 0.72
CN(C)c1ccc(NC(=O)c2ccccc2F)cc1	none
O=C(NC1CCS(=O)(=O)C1)/C(=C\c1ccc(Br)cc1)NC(=O)c1ccccc1 (stereo not given)	Cy5 interf NS3h 1.3
C/C(=N/NC(N)=O)C1CC1(C)C(C)(C)C (stereo not given)	NS3h inh CB 44
CCOc1cc(C=C2C(=O)NC(=S)NC2=O)cc(Br)c1OCCOc1ccccc1C	none
O=C(Nc1cccc(S(=O)(=O)c2cccc(NC(=O)C(F)(F)F)c2)c1)C(F)(F)F	none
CCc1c(C)nc2ccc(C)cc2c1SCC(=O)O	none
COc1ccc(C2CC(c3ccc(C)cc3)=NN2C(C)=O)cc1OC (stereo not given)	none
O=C(c1ccccc1Br)N1CCN(c2cc(N3CCCC3)c(F)cc2[N+](=O)[O-])CC1	none
COc1ccc(-c2cc(C(F)(F)F)n3nc(C(=O)NCCCn4ccnc4)c(Cl)c3n2)cc1	Cy5 interf NS3h 0.68
CC(=C(C#N)C#N)c1ccc2c(c1)OCCO2	none
CN(C1=NC(=O)/C(=C\C(Cl)=C\c2ccc([N+](=O)[O-])cc2)S1)c1ccc(O)cc1	Cy5 interf NS3h 0.4
CCOc1ccc(/C=C2\C(=O)NC(=O)N(c3cccc(Br)c3)C2=O)cc1Cl	Cy5 interf NS3h 1.2
CS(=O)(=O)N(CC(=O)N1CCOCC1)c1ccc(Cl)cc1	none
O=C1c2c(Cl)c(Cl)c(Cl)c(Cl)c2C(=O)N1c1ncccn1	Cy5 interf NS3h 0.65
Cc1cccc(C(=O)Nc2ccc(C(=O)/C=C/c3ccncc3)cc2)c1	Cy5 interf NS3h 0.74
CC(NC(c1ccccc1)(c1ccccc1)c1ccccc1)C(=O)O (stereo not given)	Cy5 interf NS3h 0.61
COCCOC(=O)c1c(C)oc2ccc(OCc3cccc(F)c3)cc12	none
COc1ccc(-c2nc(-c3ccc(O)cc3)[nH]c2-c2ccc(OC)cc2)cc1	Cy5 interf NS3h 0.73
O=C(Nc1ccccc1)Nc1ncccn1	Cy5 interf NS3h 0.78
O=C1/C(=C/c2ccccc2OCc2ccc([N+](=O)[O-])cc2)SC(=S)N1Cc1ccccc1	none
O=C(Nc1ccc(S(=O)(=O)N2CCCCCC2)cc1)c1ccc(F)cc1	none
NC(=O)c1cnn2c1NC(c1ccco1)CC2C(F)(F)F (stereo not given)	none
O=C1OC(c2ccccc2F)=N/C1=C\c1cccc([N+](=O)[O-])c1	none
O=C(/C=C/c1ccccc1Cl)Nc1nccs1	none
COc1ccc(NC(=O)C2c3ccccc3Oc3ccccc32)cc1	none
CCOc1ccc(N2C(=O)NC(=O)/C(=C\c3ccc(OCC)c(Cl)c3)C2=O)cc1	none
CCOc1cc(C(=S)N2CCOCC2)ccc1OS(=O)(=O)c1ccc(C)cc1	none
CN1C(=O)/C(=c2\sc3nc(-c4ccccc4)c(-c4ccccc4)n3c2=O)c2ccccc21	none
CCOc1cc(C2C3=C(CC(C)(C)CC3=O)NC3=C2C(=O)c2ccccc23)ccc1O (stereo not given)	Cy5 interf NS3h 1.2
COc1ccc(NC(=O)CN(c2c(C)n(C)n(-c3ccccc3)c2=O)S(=O)(=O)c2ccccc2)cc1	none
CCOc1ccc(N(CC(=O)N2CCOCC2)S(C)(=O)=O)cc1	Cy5 interf NS3h 0.75
O=C(Oc1cccc2ccccc12)c1ccco1	Cy5 interf NS3h 0.57
Nc1nonc1-n1nnc(CN2CCCCCC2)c1CN1CCCCCC1	Cy5 interf NS3h 1.2
COc1cc(C(=O)Oc2ccc3c(C)cc(=O)oc3c2C(C)=O)cc(OC)c1OC	none
O=C(Nc1c(C(=O)N2CCCCCC2)cnn1-c1ccccc1)c1cccc(F)c1	Cy5 interf NS3h 1.3
CCc1ccc(NC(=O)c2cncc(Br)c2)cc1	none
COc1cc([N+](=O)[O-])ccc1N=S(C)C	none
CCc1cc(=O)oc2cc(C)cc(OC(C)=O)c12	none
O=C(Nc1c(C(=O)N2CCOCC2)cnn1-c1ccccc1)c1ccccc1	none
O=C(OCc1ccccc1)Sc1nc2ccccc2[nH]1	none
CC(C)CC(NC(c1ccccc1)(c1ccccc1)c1ccccc1)C(=O)O (stereo not given)	Cy5 interf NS3h 0.58
CCOC(=O)c1ccc(N2NC(=O)/C(=C/c3ccc(OC)c(Br)c3)C2=O)cc1	none
COC(=O)c1ccccc1NC(=O)c1ccc(CN2CCOCC2)cc1	none
O=C(Nc1c(C(=O)N2CCN(Cc3ccccc3)CC2)cnn1-c1ccccc1)c1cccc(F)c1	Cy5 interf NS3h 1.3
CC1=C(C(=O)OCCOC(C)C)C(c2coc3ccc(C)cc3c2=O)C2=C(CCCC2=O)N1 (stereo not given)	none
Cc1ccc(Nc2nc(-c3ccc(-c4ccccc4)cc3)cs2)cc1	none
c1coc(-c2nc3c(ccc4ccccc43)[nH]2)c1	none
Cc1onc(-c2ccccc2)c1C(=O)Nc1ccc(O)c(C(=O)O)c1	none

Screening data as filed in PubChem BioAssay.
